Data: PubChem BioAssay (EPA / NIEHS)
Values joined by “and” are separate entries in the source; they are usually repeats but may differ in a detail not shown here. Identical values can stand only once. Inconclusive results are not listed. Active and inactive are the calls of the source. The calls were made as follows: active = hit-call score of the fitted dose curve at least 0.9, where 1 is the maximum; inconclusive = response in the unintended direction; inactive = score below 0.9.

molecular target: human Opioid Receptor Mu (Opiate Mu), OPRM1 (gene 4988) (UniProt P35372); assay: NVS_GPCR_hOpiate_mu: NovaScreen (NVS) G Protein-Coupled Receptor Assay for human Opioid Receptor Mu (Opiate Mu) (AID 2283290);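 also: hits lower bound tracer signal versus DMSO meaning displacement of the ligand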
Protocol: NVS_GPCR_hOpiate_mu is a biochemical, single-readout assay that uses extracted gene-proteins from CHO in a cell-free assay. Measurements were taken 2.5 hours after chemical dosing in a 96-well plate.NVS_GPCR_hOpiate_mu is one of one assay component(s) measured or calculated from the NVS_GPCR_hOpiate_mu assay. It is designed to make measurements of radioligand binding, a form of binding reporter, as detected with scintillation counting signals by Filter-based radiodetection technology.Data from the assay component NVS_GPCR_hOpiate_mu was analyzed into 1 assay endpoint. This assay endpoint, NVS_GPCR_hOpiate_mu, was analyzed in the positive analysis fitting direction relative to DMSO as the negative control and baseline of activity. Using a type of binding reporter, loss-of-signal activity can be used to understand changes in the binding as they relate to the gene OPRM1. Furthermore, this assay endpoint can be referred to as a primary readout, because the performed assay has only produced 1 assay endpoint. To generalize the intended target to other relatable targets, this assay endpoint is annotated to the gpcr intended target family, where the subfamily is rhodopsin-like receptor.
Binding assays used specific radioligands (tritiated, iodinated) with non-radioactive competitive displacement ligands in agonist or antagonist protocols (as indicated) and various reference compounds and inhibitors to titrate specific binding to receptors and transporters. Most enzyme assays (CYPs, kinases, phosphatases, proteases, HDACs) used recombinant protein and specific substrates (fluorescence mostly, some colorimetric and radioactive) and inhibitors, followed by a biochemical separation of substrate and product. All assays for the biochemical HTS were initially run in duplicate at a single concentration (10 uM for CYP450 assays and 25 uM for all others). […] Each assay was run with positive and negative controls, and concurrent controls on every plate. The follow-up (secondary) screen tested active chemical-pairs in concentration series, as well as a few additional assays not tested in the primary screen, some selected negative inactives, and several cases re-run in the concentration series for confirmatory purposes.

Sequence of human Opioid Receptor Mu (Opiate Mu), OPRM1 (gene 4988) (P35372 whole entry, looked up): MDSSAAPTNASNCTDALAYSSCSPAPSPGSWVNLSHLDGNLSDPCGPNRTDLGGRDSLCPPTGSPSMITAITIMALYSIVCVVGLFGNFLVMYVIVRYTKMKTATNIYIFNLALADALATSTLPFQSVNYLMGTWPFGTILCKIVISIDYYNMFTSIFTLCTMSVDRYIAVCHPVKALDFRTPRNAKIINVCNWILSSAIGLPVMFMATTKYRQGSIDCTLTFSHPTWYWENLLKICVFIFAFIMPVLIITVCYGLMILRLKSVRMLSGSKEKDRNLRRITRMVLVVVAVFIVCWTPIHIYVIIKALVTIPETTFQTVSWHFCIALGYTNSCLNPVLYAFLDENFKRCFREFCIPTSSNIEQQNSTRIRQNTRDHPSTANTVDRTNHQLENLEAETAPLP

AC50, active:
CN(C[C@@H](CC[N+]12CCC(C3CCCCC3)(CC1)CC2)c1ccc(Cl)c(Cl)c1)C(=O)c1cc(C(F)(F)F)cc(C(F)(F)F)c1 2.11 µM
COc1cccc([C@H](O)C2CCN(CCc3ccc(F)cc3)CC2)c1OC 12.6 µM
NCc1cccc(C2CCN(C(=O)c3ccc(C#Cc4ccccc4F)o3)CC2)c1 2.56 µM
CCOC(=O)O[C@H](C)OC(=O)c1ccc2c(c1)cc(C(=O)NC1CCN(C(C)C)CC1)n2Cc1cc(-c2ccc(Cl)s2)on1 2.94 µM
CCCCCCCCOC(=O)c1cc(O)c(O)c(O)c1 18 µM
COc1cc(C(=O)NC2CCN(C)CC2)ccc1Nc1ncc2c(n1)N(C1CCCC1)CC(F)(F)C(=O)N2C 17.4 µM
CC/C(=C(/CC)c1ccc(O)cc1)c1ccc(O)cc1 5.64 µM and 4.96 µM and 10.7 µM
COc1ccc2cc(S(=O)(=O)N[C@H](CC(=O)N[C@H](Cc3ccc(CN4[C@H](C)CCC[C@@H]4C)cc3)C(=O)N(C)C(C)C)c3ccc4c(c3)OCO4)ccc2c1 8.69 µM
CN(C)C(=O)C1(N2CCCCC2)CCN(CC[C@@]2(c3ccc(Cl)c(Cl)c3)CN(C(=O)c3ccccc3)CCO2)CC1 1.41 µM
CCN(CC)C(=O)c1cc(S(=O)(=O)Cc2ccccc2)c(N2CCC(c3ccccc3)CC2)cc1N(CC)CCN(C)C 10.3 µM
CCN(Cc1cccnc1)C(=O)c1cccc(Cl)c1[C@]1(C)C(=O)N(Cc2ccc(OC)cc2OC)c2ccc(Cl)cc21 1.48 µM
CN(C)c1ccc(C(=C2C=CC(=[N+](C)C)C=C2)c2ccc(N(C)C)cc2)cc1 2.5 µM

outcome, inactive:
Cc1cc2c(cc1C(F)(F)F)N(C(=O)Nc1ccc(Oc3cccnc3C)nc1)CC2
O=c1[nH]sc2ccccc12
CC[C@H](NC(=O)c1cc(F)ccc1NS(=O)(=O)c1cccc2cccnc12)c1ccccc1
Clc1ccccc1C(c1ccccc1)(c1ccccc1)n1ccnc1
CCCCCCCCCCCC[N+](C)(C)C
